Screening results deposited in PubChem by National Center for Advancing Translational Sciences (NCATS).
A selection: hits, their analogues and other compounds. The true share with any hit is near 3.8%.
HepG2 tox: HepG2 cytotoxicity, counter-screen for TGF-b inhibitors | HepG2 CAGA-GFP viability, ATP luminescence, 18 h | Potency, µM (highest dose often 46.1 µM), actives largely listed as cytotoxic | 410,000 compounds, 0.76% hits
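CellTiter-Glo luminescence gave cytotoxicity after 18 hours at 37 degrees C. The cells were HepG2 CAGA-GFP in 1% FBS DMEM, stimulated with 500 pg/mL TGF-beta after compound addition. %Activity was normalised to no-cell wells (complete cell-killing) and DMSO (no toxicity), and curves were fitted and classified.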
Nrf2 inh: Nrf2 pathway inhibition; A549 ARE-Fluc reporter, luciferase luminescence, 18-24 h; AID 504444; Potency, µM (top dose mostly 46 µM), usual class: inhibitors; 360,000 compounds, 2.1% hits; further: nearly all actives have a fitted effect of over 60% in size
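Nrf2 function is reported as luminescence of an ARE-controlled luciferase in A549 cells. Compounds were tested at several concentrations, and a CellTiter-Fluor read on the same wells flagged cytotoxicity.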
A549 viability: counter-screen for Nrf2 inhibitors: cytotoxicity in A549 cells | A549 ARE-Fluc cells, CellTiter-Fluor viability, 18-24 h | 390,000 compounds, 0.16% hits | Potency, µM (doses to about 46 µM), hits mostly inhibitors
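A549 ARE-Fluc cells in 5% FBS OPTI-MEM, 5000 cells/well, rested 2 h then exposed to compounds in concentration-response for 18-24 h at 37 °C. Viability by CellTiter-Fluor fluorescence (Ex 405/Em 525) after 30 min; luciferase luminescence (BugLite, 15 min, RT) read afterwards.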
TGFb inhibitor: TGF-b pathway inhibition. HepG2 CAGA-GFP TGF-b/SMAD3 reporter, GFP fluorescence, 18 h; TGF-beta stimulated, 500 pg/mL final. Potency, µM (highest dose often 46.1 µM), actives largely listed as inhibitors. 410,000 compounds, 1.2% hits. AID 588855; further: nearly all actives have a fitted effect of over 65% in size
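Read-out: total well GFP (ex488/em500-530) summed from mean per-cell fluorescence. Cells: HEPG2 CAGA-GFP, 1% FBS DMEM, 18 h at 37 degrees C with 500 pg/mL final TGF-beta. Unstimulated wells served as the full-inhibition control; stimulated DMSO wells = 0%.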
ATXN2 expr inh: inhibitors of ATXN2 expression; HEK-293 ATXN2-luciferase reporter, luminescence, 24 h; Potency, µM (series often up to 57 µM), most hits filed as inhibitors; 360,000 compounds, 0.72% hits; AID 1745845; further: nearly all actives have a fitted effect of over 55% in size
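ATXN2-luciferase reporter cells (luciferase flanked by upstream and downstream ATXN2 gene portions) were treated 24 h at 37 °C with compounds at up to 57 uM. SteadyGlo luminescence gave expression; GF-AFC fluorescence gave viability.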
S2 tox: reduces viability in counter-screen for ATXN expression inhibitors; S2 cells (HEK-293 line with an ATXN2-luciferase reporter) viability, CellTiter-Fluor protease fluorescence, 24 h; Potency, µM (series often up to 56.7 µM), actives largely listed as cytotoxic; 400,000 compounds, 0.49% hits; further: nearly all actives have a fitted effect of over 40% in size
Hits are given with their value; n = inactive; u = inconclusive; x = not tested or not shown; ! = a repeat was not active; [ ] = another dose, or the depositor's remark. The call rests on the fitted dose curve; in most records, active means well fitted curve in the direction sought with a large enough effect; inconclusive means small, poorly fitted or top-dose-only effect, or another doubt; inactive means no such curve, though single readings can be large; an effect the other way counts as inactive or inconclusive.

SMILES	HepG2 tox	Nrf2 inh	A549 viability	TGFb inhibitor	ATXN2 expr inh	S2 tox
CCn1c(CNc2ccc(C)cc2)nnc1SCC(N)=O	n	u	n	n	n	n
CCOC(=O)N1CCN(CC(=O)Nc2sc(CC)cc2C(=O)c2ccc(OC)cc2)CC1	n	u	n	u	n	n
COc1cccc(S(=O)(=O)NCc2ccc(C(=O)Nc3cccc(Cl)c3)cc2)c1	n	x	u	n	15.8µM	u
COc1ccc(-c2cc(C)no2)cc1S(=O)(=O)N1CCc2ccccc21	n	n	n	n	x	x
CCN(CC)S(=O)(=O)c1ccc2c(c1)N(CC(=O)NCCCN1CCN(c3ccccc3F)CC1)C(=O)CO2	n	n	n	u	x	x
CCOC(=O)N1CCN([N+]([O-])=NOc2cc(ON=[N+]([O-])N3CCN(C(=O)OCC)CC3)c([N+](=O)[O-])cc2[N+](=O)[O-])CC1	x	x	x	x	n	x
CN(C)C(=O)c1ccc(NC(=O)COC(=O)C2(c3ccccc3)CCCC2)cc1	n	16.4µM	n	n	x	n
CCOC(=O)c1c(C)[nH]c(C(=O)N2CCc3cc(OC)c(OC)cc3C2)c1C	n	23µM	u	u	n	n
Cc1cc(Cl)ccc1NC(=O)CCS(=O)(=O)c1ccc2c(c1)CC(C)N2C(=O)C1CC1 (centres undefined)	n	u	n	u	x	x
CC(C)(C)c1ccc(-n2ncc3c2CCCC3NC(=O)CN2CCCC2=O)cc1 (centres undefined)	12.6µM	u	n	n	n	n
N#C/C(=C\c1c(N2CCC(C(N)=O)CC2)nc2ccccn2c1=O)C(=O)NC1CCCCC1	n	n	n	n	x	n
COc1ccc(S(=O)(=O)NCCc2cn3ccsc3n2)cc1	n	x	n	n	x	x
CC1(Cc2cc(Cl)ccc2C(F)(F)F)C(=O)Nc2cc(C(F)(F)F)ccc21 (centres undefined)	18µM	x	x	u	n	u
O=C(CSc1nnc2scc(-c3ccccc3)n12)Nc1ccc(Cl)cc1	n	n	n	n	n	n
O=C(NCCNc1ccc(Cl)cc1[N+](=O)[O-])c1ccccc1F	n	n	n	u	x	n
O=C(COC(=O)CCS(=O)(=O)c1ccc(F)cc1)NC1CCCCC1	n	n	n	n	n	n
COC(=O)C1=C(C)N(Cc2ccccc2)C(=NCCc2c[nH]c3ccccc23)N[C@H]1c1cccc(F)c1	n	n	n	u	u	22.4µM
COc1ccccc1CCC(=O)Nc1ncc(C)s1	n	n	n	n	n	n
CCOc1ccccc1Nc1sc(C(=O)c2ccccc2)c(N)c1C(=O)NCCc1ccccc1	n	x	n	n	n	n
O=[N+]([O-])c1ccc(N=Nc2ccc(O)c3ccccc23)cc1	13µM	n	n	u	u	u
CCCCCn1c(NC(=O)c2ccco2)c(S(=O)(=O)c2ccc(C)cc2)c2nc3ccccc3nc21	n	u	n	u	n	n
O=C(c1ccc(Cl)c(S(=O)(=O)N2CCCC2)c1)N1CCN(c2ccc(F)cc2)CC1	n	u	n	n	n	n
CC(C)(C)OC(=O)N1CCN(c2ccc(CNC(=O)c3ccc(Cl)cc3)cc2)CC1	n	10µM	n	u	x	x
COc1ccc2c(Sc3ccc(Cl)cc3)c(C(=O)N3CCC(C)CC3)[nH]c2c1	n	u	n	11µM	u	u
CN(Cc1ccccc1)c1nnc(NC(=O)Nc2cccc(Br)c2)s1	n	n	u	u	x	x
SMILES	HepG2 tox	Nrf2 inh	A549 viability	TGFb inhibitor	ATXN2 expr inh	S2 tox
CCCC(=O)C1=C(c2ccc(C)c(C)c2)N(C(=O)CCC)n2c(CC)nnc2S1	n	x	n	n	x	x
Cc1ccc(/C=N/NC(=O)c2cc(-c3ccncc3)nc3ccccc23)o1	n	u	n	u	n	n
Cc1ccc(Cn2c(NCCc3ccccc3)nc3c2c(=O)n(C)c(=O)n3C)cc1	n	14.6µM	n	n	n	n
CCN1C(=NCCCCO)N[C@@H](c2cccc(F)c2)C(C(=O)OC)=C1C	n	n	n	n	n	n
CCOc1ccc(-n2nc3ccc(NC(=O)Cc4ccccc4)cc3n2)cc1	n	n	n	u	u	14µM
CCOc1ccc(CN2CCN(Cc3ccc4c(c3)c3ccccc3n4CC)CC2)cc1	n	u	n	10µM	x	x
CO[C@H]1/C=C\O[C@@]2(C)Oc3c(C)c(O)c4c(O)c(c(C=NN5CCN(C6CCCC6)CC5)c(O)c4c3C2=O)NC(=O)C(C)=CC=C[C@H](C)[C@H](O)[C@@H](C)[C@@H](O)[C@@H](C)[C@H](OC(C)=O)[C@H]1C	n	x	x	11.2µM	5.44µM	x
O=C(N/N=C/c1cn(CC(=O)N2CCOCC2)c2ccccc12)c1cccnc1	n	u	n	n	n	n
Cc1ccc(N2C(=O)c3ccccc3C2=O)c(C)c1	x	n	n	x	x	x
O=S1(=O)N[C@@H](Cc2ccccc2)COc2cc(N3CCN(Cc4ccccc4F)CC3)ccc21	x	x	x	x	n	n
Fc1ccc(C(c2ccc(F)cc2)N2CCN(C/C=C/c3ccccc3)CC2)cc1	6.3µM	n	n	u	n	u
CN1CCN(C(c2ccc(Cl)cc2)c2cc(Cl)c3cccnc3c2O)CC1 (centres undefined)	25.1µM	u	n	u	u	u
COc1ccc(NC(=O)C2Cc3c(-c4cccc(F)c4)ccnc3O2)cn1 (centres undefined)	n	x	x	n	n	u
CCc1ccc(Nc2nc(N)nc(CSc3nc4ccccc4s3)n2)cc1	7.9µM!	u	n	u	n	u
Cc1cc(C(=O)CCl)c(C)n1CCc1ccc(Cl)cc1	18µM	n	n	u	25µM	u
O=C(N/N=C/c1ccc(O)cc1O)c1ccc(CN2C(=O)c3cccc4cccc2c34)cc1	n	9.2µM	u	u	u	u
O=C(c1ccc(Br)cc1)C(CN1CCOCC1)c1ccccc1 (centres undefined)	n	n	n	11µM	27µM	x
CC1CC=CC2C1C(=O)N(Cc1ccccc1)C2c1ccc2ccccc2c1 (centres undefined)	n	u	u	11µM	x	x
COc1ccc2nc3sc(C(=O)N4CCN(C)CC4)cc3cc2c1	8.91µM	n	n	n	n	n
COc1ccc(-c2nc3sc(CCNC(=O)Cc4ccc(Cl)cc4)c(C)n3n2)cc1	n	x	n	n	x	x
COC(=O)C(=Cc1ccccc1[N+](=O)[O-])C(=O)OC	n	u	n	u	x	16µM
